Only a selection was taken, and hits are over-represented in it overall.
IDE exosite inh: exo-site inhibitors of human insulin-degrading enzyme | P14735 | purified IDE, FL-6b probe fluorescence polarization; active compounds read low | z-score at 20 µM | 17,000 tested, 6.3% active | AID 1259349;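 active = z-score of -3 or lower, meaning strong loss of probe binding signal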;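 note: His-tagged human IDE residues 42-1019 made in E. coli with 30 nM FL-6b probe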
Numbers stand for hits; i = inactive.

SMILES | IDE exosite inh
COCC(=O)N1CCC2(CC1)CN(C(=O)c1ccccn1)[C@H](CO)c1c2c2ccc(OC)cc2n1C | i
CC(C)NC(=O)N1CCCCN2[C@H](C1)[C@@H](c1ccc(C#Cc3ccccc3)cc1)[C@@H]2CO | -3.67
Cc1ccccc1-c1ccc([C@H]2[C@H]3CN(C(=O)Nc4cccc(F)c4)CC(=O)N3[C@H]2CO)cc1 | i
CCS(=O)(=O)N1CCCCN2[C@H](C1)[C@H](c1ccc(-c3ccccc3F)cc1)[C@@H]2CO | i
N#C[C@@H]1[C@@H](c2ccccc2-c2ccc(F)cc2)[C@@H](CO)N1c1ncc(-c2ccccc2)s1 | i
O=C(C1CCCC1)N1CC(=O)N2[C@H](CO)[C@H](c3ccc(C#CC4CCCC4)cc3)[C@@H]2C1 | i
CN1C(=O)c2cc(NS(=O)(=O)c3cccc(F)c3)ccc2OC[C@@H]2O[C@H](CC(=O)N3CCc4ccccc4C3)CC[C@@H]21 | i
N#C[C@H]1[C@H](c2ccc(C3=CCCC3)cc2)[C@@H](CO)N1C(=O)C1CCOCC1 | i
O=C(C1CCOCC1)N1CC(=O)N2[C@@H](CO)[C@@H](c3ccc(C#CC4CC4)cc3)[C@@H]2C1 | i
O=C(NC1CCCC1)N1CC(=O)N2[C@@H](CO)[C@H](c3ccc(/C=C/c4ccccc4)cc3)[C@@H]2C1 | -6.5
COc1ccccc1-c1ccc([C@H]2[C@H](CO)N3CCCCN(C(=O)NC4CCCC4)C[C@@H]23)cc1 | -12
COc1ccccc1NC(=O)N1CC(=O)N2[C@H](CO)[C@@H](c3ccc(-c4ccc(F)cc4)cc3)[C@H]2C1 | i
COc1cccc(-c2ccc3n(c2=O)C[C@@H]2N[C@H]3[C@H](C(=O)N3CCCCC3)[C@H]2CO)c1 | i
CC[C@H]1CC=CC[C@@H](C)Oc2ccccc2C(=O)N(C)[C@H](C)C(=O)N1 (mixture of isomers) | i
CCC(=O)N1[C@H](CO)[C@@H]2c3ccccc3N(C(=O)c3cnccn3)C[C@@H]21 | i
C/C=C/c1ccc([C@@H]2[C@@H](CO)N(C(=O)NCCC)[C@@H]2CNC(=O)C2CC2)cc1 | i
Cc1ccccc1S(=O)(=O)N1[C@H](C#N)[C@H](c2ccc(C#CC3CCCCC3)cc2)[C@H]1CO | i
COc1ccc2c3c(n(C)c2c1)[C@@H](CO)N(CC1CCOCC1)CC31CN(Cc2nccs2)C1 | i
O=C(C1CCOCC1)N1C[C@@H]2N[C@H](C1)C2c1ccc(-c2cccc(F)c2)cc1 (stereo partly drawn) | i
O=C1CN(S(=O)(=O)Cc2ccccc2)C[C@H]2[C@@H](c3ccc(C#Cc4cccnc4)cc3)[C@H](CO)N12 | i
O=C(c1cccnc1)N1CCCCN2[C@H](CO)[C@H](c3ccc(C#Cc4cccnc4)cc3)[C@@H]2C1 | -4.34
O=C(C1CCC1)N1CC(=O)N2[C@@H](CO)[C@@H](c3ccc(-c4ccccc4F)cc3)[C@@H]2C1 | -5.6
CN1C(=O)c2cc(NC(=O)Nc3ccccc3Cl)ccc2OC[C@H]2O[C@H](CC(=O)O)CC[C@H]21 | i
CCCC#Cc1ccc([C@H]2[C@@H](CO)N3C(=O)CN(S(=O)(=O)Cc4ccccc4)C[C@H]23)cc1 | i
N#C[C@@H]1N[C@H](CO)[C@H]1c1ccc(C2=CCCC2)cc1 | i
SMILES | IDE exosite inh
O=C(c1ccccn1)N1CC[C@@H]2[C@H](CO)Nc3ccc(Br)cc3[C@@H]21 | i
Cc1cccc(-c2ccc([C@H]3[C@H](CO)N4C(=O)CN(C(=O)Cc5ccccn5)C[C@@H]34)cc2)c1 | -6.9
CCC(=O)N1[C@H](CO)[C@H](c2ccccc2)[C@H]1CN(CC1CCC1)S(C)(=O)=O | i
COc1cccc(-c2ccc([C@H]3[C@@H](CO)N4CCCCN(S(=O)(=O)c5cn(C)cn5)C[C@H]34)cc2)c1 | -3.95
O=C(Nc1ccccc1)N1CC(=O)N2[C@H](CO)[C@@H](c3ccc(C#Cc4cccnc4)cc3)[C@@H]2C1 | i
CC(C)CC#Cc1ccc([C@@H]2[C@H]3CN(S(C)(=O)=O)CC(=O)N3[C@H]2CO)cc1 | i
O=C(C[C@H]1CC[C@H]2[C@@H](COC[C@@H](O)CN2Cc2cc(F)ccc2F)O1)NCc1ccc(Oc2ccccc2)cc1 | i
C[C@@H](NC(=O)C[C@H]1C=C[C@@H](NS(=O)(=O)c2cccc(F)c2)[C@@H](CO)O1)c1ccccc1 | i
COc1ccccc1-c1ccc([C@H]2[C@@H](CO)N3CCCCN(C(=O)c4ccncc4)C[C@H]23)cc1 | -17
CC(C)NC(=O)N1CCCCN2[C@H](C1)[C@@H](c1ccc(C#C[C@@H](C)O)cc1)[C@@H]2CO | i
O=S(=O)(Cc1ccccc1)N1CCCCN2[C@H](C1)[C@@H](c1ccc(C#Cc3ccccc3)cc1)[C@@H]2CO | i
C/C=C/c1ccc([C@H]2[C@@H](CO)N(C(=O)CC)[C@@H]2CN(C)C(=O)NC(C)C)cc1 | i
O=C1CN(S(=O)(=O)Cc2ccccc2)C[C@H]2[C@@H](c3ccc(C#Cc4cccc(F)c4)cc3)[C@H](CO)N12 | i
N#C[C@@H]1[C@H](c2ccc(C#Cc3ccccc3F)cc2)[C@@H](CO)N1C(=O)C1CC1 | i
COc1cccc(NC(=O)N2[C@@H]3CNC[C@H]2C3c2ccc(-c3cccnc3)cc2)c1 (stereo partly drawn) | i

Screens as filed in PubChem.
